Data published in PubChem BioAssay (NCI).
Compounds without any hit were thinned out: in the full panel of roughly 83,000, 20% have a hit.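 Negative percent growth values reflect cell death: -40 means 40% of the cells present at the start died, and -100 means all died.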 A number with no mark means an inactive call. The source made the active and inactive calls. Rule for the calls: active = growth percent below 10; inactive = the rest.

How the values were obtained:
Test in all cases: NCI-60 one-dose screen, 48 h (100 = growth as untreated, 0 = no growth, -100 = all killed)
Conditions in all cases: 10 µM
[1] = test system: SR leukemia
[2] = test system: RPMI-8226 leukemia
[3] = test system: OVCAR-8 ovarian
[4] = test system: OVCAR-5 ovarian
[5] = test system: OVCAR-4 ovarian
[6] = test system: SK-OV-3 ovarian
[7] = test system: IGROV1 ovarian
[8] = test system: OVCAR-3 ovarian
[9] = test system: HS 578T breast
[10] = test system: NCI/ADR-RES ovarian

SMILES | growth [1] | growth [2] | growth [3] | growth [4] | growth [5] | growth [6] | growth [7] | growth [8] | growth [9] | growth [10]
Cc1cc(=O)oc2cc(OCc3cn(CC(O)CO)nn3)ccc12 (stereo not given) | 97.9% | 92.9% | 103% | 113% | 116% | 100% | 107% | 117% | 27% | 105%
Cc1nc2scc(-c3ccc(Cl)cc3)n2c(=O)c1CCN1CCOCC1 | 81.4% | 93.5% | 104% | 116% | 95.1% | 94.1% | 79.2% | 104% | 106% | 108%
NC1CCC(Nc2nc(NCc3ccc(-c4ccco4)nc3)c3ncn(C4CCCC4)c3n2)CC1 (stereo not given) | -3.17% (active) | -18.3% (active) | 11.8% | 25.1% | 2.67% (active) | -0.9% (active) | 8.71% (active) | 1.37% (active) | 10.7% | 79.5%
O=C(N/N=c1/ccoc2cccnc12)N1CCN(c2ncccn2)CC1 | 20.6% | 30.6% | 25.3% | 50% | 18.3% | 15.4% | 31.4% | 30.6% | 51.4% | 10.1%
COc1cc(C)c2sc3ccccc3c(=O)c2c1NCCN(C)C | 3.64% (active) | 33.3% | 40.5% | 87% | 72.8% | 65.7% | 29.3% | 87.4% | 58.6% | 61.9%
CNC(=O)c1cc(Oc2ccc(NC(=O)Nc3ccc(Cl)c(OC4CCCCC4)c3)c(F)c2)ccn1 | 42.2% | 19.9% | 40.7% | 88.8% | 28.6% | 72.8% | 62.9% | 33.8% | 66% | 47.6%
CCC(CCNc1cc(OC)cc2cccnc12)CN1C(=O)c2ccccc2C1=O (stereo not given) | 109% | 95.1% | 109% | 111% | 16.9% | 95.7% | 113% | 106% | 177% | 89.9%
CC(=O)O[C@H]1CC[C@@]2(C)[C@@H](CC[C@@H]3[C@@H]2CC[C@]2(C)C=C(C=O)C[C@@H]32)C1 | 2.16% (active) | 8.64% (active) | 24.9% | 71.8% | 70.4% | 113% | 60.2% | 57.8% | 105% | 70.5%
O=C(O)c1ccc(CNc2ccc(C(=O)CCl)cc2)cc1 | 41.8% | 85.7% | 99.3% | 96.8% | 91% | 100% | 134% | 90.5% | 87.4% | 123%
COc1ccccc1S(=O)(=O)Nc1ccc2c(c1)CN(C)C(=O)N2 | 36% | 4.25% (active) | 56.2% | 74.5% | 43.1% | 49.1% | 24% | 32.2% | 33.7% | 68.9%
COc1ccc2oc(=O)cc(C(c3ccc[nH]3)c3ccc[nH]3)c2c1 | 1.93% (active) | -3.8% (active) | -4.93% (active) | 34.8% | 38.8% | 7.19% (active) | 25.5% | -8.55% (active) | 18.8% | 7.99% (active)
COCCNCC(O)Cn1c2ccc(Cl)cc2c2cc(Cl)ccc21 (stereo not given) | -19.9% (active) | -36.9% (active) | -69.9% (active) | -79.1% (active) | -97.3% (active) | 52.7% | -38% (active) | -46.3% (active) | -12.3% (active) | -6.15% (active)
C=CCn1c(C)nc2cc(Nc3nc(Nc4ccc5nc(C)n(CC=C)c5c4)c4ccccc4n3)ccc21 | -44.2% (active) | -24% (active) | -40.9% (active) | -92.5% (active) | -100% (active) | -95.7% (active) | -93.8% (active) | -99.8% (active) | -48.1% (active) | -23.7% (active)
C=CCOc1ccc2c(c1)CC[C@@H]1[C@@H]2CC[C@]2(C)C(=O)/C(=N/O)C[C@@H]12 | 7.72% (active) | 20.2% | 70.5% | 44.7% | 8.34% (active) | 81.8% | 0.671% (active) | 75.6% | 35.4% | 57.6%
